Most compounds without a hit are left out; they make up all but 9.4% or so of the library.
NPC1 prom act: activators of NPC1 promoter. Huh7 NPC1 promoter luciferase reporter, 24 h. Potency, µM (titrated, usually from 9.22 µM), for the others: top-dose activation, actives largely listed as activators. actives 2.4% (n = 320,000). AID 485313; further: % of control where 0% means no effect; nearly all actives have a fitted effect of over 60% in size
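Luciferase expression driven by the NPC1 promoter was measured in stably transfected Huh7 cells after a 24 h compound incubation, using a luciferase reagent and a luminescence read.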
Rab9 prom act: Rab9 promoter activation. Huh7 Rab9 promoter-luciferase reporter, luminescence, 24 h. Potency, µM (titrated, usually from 9.22 µM), without a hit: at the highest dose activation, negative = inhibition, actives largely listed as activators. actives 2.8% (n = 320,000); further: % of control where 0% means no effect; nearly all actives have a fitted effect of over 60% in size
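Cell-based reporter: Huh7 stable for Rab9 promoter-driven luciferase, plated in reduced-serum medium with 10% FBS at 1500 cells/well, compound-treated 24 h at 37 °C, luminescence read after 10 min reagent.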
SMN2 splice enh: SMN2 splice variant enhancement; HEK293 SMN2-luciferase splicing reporter, luminescence, 30-36 h; Potency, µM (top dose mostly 46.1 µM), without a hit: top-dose activity change, positive = activation, most hits filed as activators; actives 2.8% (n = 210,000); AID 1458; further: % of control where 0% means no effect; nearly all actives have a fitted effect of over 55% in size
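qHTS luciferase splicing reporter: luminescence rises when SMN2 exon 7 is included in transfected HEK293 cells. Compound exposure lasted 30-36 h at 37C, with 4.5 mM final sodium butyrate as control, followed by a ONE-Glo read.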
ELG1 genotoxic: genotoxicity induction in ELG1-luciferase HEK293T cells; actives 1.3% (n = 330,000); AID 504466; Potency, µM (highest dose often 46 µM), for inactives: at the top dose activity change, positive = activation, usual class: activators; HEK293T ELG1-luciferase reporter, luminescence, 16 h; further: % of control where 0% means no effect; nearly all actives have a fitted effect of over 60% in size
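Screening used a luciferase reporter fused to human ELG1 in HEK293T cells. Luminescence was read on a CCD plate imager after 16 hr exposure and 30 min ONE-Glo incubation.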
ELG1 repair inh: blocks ELG1-dependent DNA repair in HEK293T cells; HEK293T ELG1-luciferase reporter, luminescence, 16 h; DNA damage induced by 5-fluorouridine; Potency, µM (doses to about 46.1 µM), inactives show top-dose activity change, negative = inhibition, hits mostly inhibitors; actives 2.3% (n = 330,000); AID 504467; further: on the % scale 0 is the no-effect control and ±100 the full control effect; nearly all actives have a fitted effect of over 55% in size
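DMSO vehicle served as the neutral condition. Each well held 2,000 cells given 5-fluorouridine plus compound; after 16 hr at 37 °C/5% CO2, ONE-Glo was added and luciferase measured 30 min later.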
FLuc counter: inhibits or activates purified firefly luciferase, miR-21 counter-screen. purified FLuc, Km substrates, luminescence inhibition. P08659. Potency, µM (top dose mostly 57.5 µM), for the others: at the top dose activity change, negative = inhibition, actives largely listed as inhibitors. actives 6.9% (n = 360,000);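 further: plate controls were vehicle for no effect and reference inhibitor for full effect; nearly all actives have a fitted effect of over 55% in size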
Target sequence (P08659 whole entry, looked up): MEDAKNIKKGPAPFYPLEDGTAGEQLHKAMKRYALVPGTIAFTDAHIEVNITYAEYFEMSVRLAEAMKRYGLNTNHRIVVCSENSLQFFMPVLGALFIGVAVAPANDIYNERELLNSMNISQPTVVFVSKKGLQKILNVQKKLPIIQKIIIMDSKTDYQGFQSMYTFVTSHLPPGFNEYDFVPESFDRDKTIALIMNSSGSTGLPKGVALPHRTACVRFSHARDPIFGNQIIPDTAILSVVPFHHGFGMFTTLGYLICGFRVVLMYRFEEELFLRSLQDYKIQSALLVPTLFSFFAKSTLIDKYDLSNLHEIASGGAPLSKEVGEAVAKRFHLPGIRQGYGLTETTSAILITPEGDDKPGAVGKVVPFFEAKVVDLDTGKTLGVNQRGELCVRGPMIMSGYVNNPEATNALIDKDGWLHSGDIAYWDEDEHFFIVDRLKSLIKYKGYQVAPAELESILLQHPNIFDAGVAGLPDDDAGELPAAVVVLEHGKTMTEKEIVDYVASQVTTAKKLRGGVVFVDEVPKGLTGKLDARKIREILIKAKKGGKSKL
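Purified P. pyralis luciferase, 10 nM final, with Km-level 10 uM D-luciferin and 10 uM ATP in 50 mM Tris acetate pH 7.5, 10 mM Mg acetate, 0.01% Tween-20, 0.05% BSA; 6-point qHTS titration about 60 µM downward; luminescence read.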
An asterisk follows results filed as active; u = inconclusive; x = no result given; [ ] = another dose, or the depositor's remark. The call rests on the fitted dose curve; in most records, active means well fitted curve in the direction sought with a large enough effect; inconclusive means small, poorly fitted or top-dose-only effect, or another doubt; inactive means no such curve, though single readings can be large; an effect the other way counts as inactive or inconclusive. Potency means the concentration at half of the fitted maximal effect.

SMILES	NPC1 prom act	Rab9 prom act	SMN2 splice enh	ELG1 genotoxic	ELG1 repair inh	FLuc counter
Cc1ccc(-c2cc(C(=O)N/N=C/c3ccc([N+](=O)[O-])o3)c3ccccc3n2)o1	u	u	x	-5%	8%	0.3µM*
CCN(CC)C[C@@H](O)c1ccc2ccc3ccccc3c2c1	x	x	-5%[9.22 µM]	x	x	x
CCC(Sc1nncn2c1cc1oc(C)cc12)C(=O)Nc1ccc(F)cc1 (configuration not stated)	x	x	x	x	x	-1%
COc1cccc(/C=C2\CCc3ccccc3C2=O)c1	u	u	x	2.6µM*	u	0.15µM*
Cc1ccc(OC(=O)COc2ccccc2C)c(-n2nc3ccccc3n2)c1	u	u	11µM*	u	u	4.8µM*
Cn1c2ccccc2c2cc(/C=N/NC(=O)c3cc(O)ccc3O)ccc21	-13%	10%	x	-5%	-19%	u
Cc1ccc(S(=O)(=O)n2nc(-c3ccco3)nc2NCc2ccc(N(C)C)cc2)cc1	x	x	x	x	x	0%
CC(C)N1CCc2c(sc(NC(=O)c3ccc(C(=O)c4ccccc4)cc3)c2C(N)=O)C1	1%	-6%	x	-18%	u	u
O=C(COc1ccc(Cl)cc1Br)Nc1cccc(S(=O)(=O)N2CCCC2)c1	9%	-1%	x	-6%	-14%	2.7µM*
COc1ccc(CCNC(=O)c2ccc(Cl)cc2)cc1	0%	-2%	-20%	1%	9%	-17%
NC(=O)c1nc(-c2ccc(F)c(F)c2)nc2c1[nH]c(=O)n2-c1cccc(Cl)c1	x	x	5%	x	x	2%
CCc1ccccc1NC(=O)CNC(=O)c1ccc(OCc2cn3ccccc3n2)cc1	x	x	x	2%	u	x
COC(=O)c1ccccc1NC(=O)CN(c1ccc(Cl)cc1)S(=O)(=O)c1ccc(OC)cc1	x	x	-6%	x	x	-8%
N/C(=N\OC(=O)/C=C/c1ccc(Br)cc1)c1ccccn1	1.8µM*	2.2µM*	18µM*	u	u	9.5µM*
O=C(Nc1ccccn1)c1sc2cc([N+](=O)[O-])ccc2c1Cl	u	1.3µM*	x	13%	u	u
COc1ccc(OC)c(-c2nnc3n(Cc4ccc(C)cc4)c(=O)c4ccccc4n23)c1	x	x	x	x	x	5%
Oc1ccccc1OCc1nc2ccccc2s1	13%	29%	32µM*	8.2µM*	u	5.4µM*
Fc1cccc(CNc2ncnc3ccc(-c4ccccc4Cl)cc23)c1	-7%	-2%	x	x	x	u
O=[N+]([O-])c1nn(-c2ccc3c(c2)OCCO3)n(O)c1=NCCCO	u	2µM*	18%	4%	u	-19%
O=C(NCCC1=CCCCC1)NC1CCCCC1	1.4µM*	0.79µM*	7.1µM*	u	u	6.7µM*
COc1ccccc1-c1cc2ccccc2[nH]1	30%	u	13µM*	u	u	15µM*
COc1ccc(C(=O)/C(=C\c2ccco2)N2C=CC=CC2=C(C#N)C#N)cc1	-29%	-41%	-67%	-8%	u	-15%
N=C(N)SCc1cccc(-c2nc3ccccc3c(=O)o2)c1	x	x	-1%[9.22 µM]	x	x	x
O=C(O)c1cccc(Cn2c(Cl)c(/C=N/NC(=O)c3ccccc3Cl)sc2=O)c1	1%	-5%	-4%	0%	10%	-16%
COc1cc(/C=N/NC(=O)c2ccc(CSc3nc4ccccc4[nH]3)cc2)cc(OC)c1OC	1%	1%	u	-18%	7.3µM*	u
CCCCC(=O)Nc1ccccc1C(=O)OCC(=O)c1ccc2c(c1)OCCO2	29%	u	-9%	4%	23%	1.2µM*
CCCc1ccc(-c2ccc(-c3noc(-c4ccncc4)n3)cc2)nc1	-9%	-7%	x	-3%	0%	u
Cc1ccc(-c2cc(C(=O)N3CCCCCC3)no2)cc1	0.5µM*	0.56µM*	x	u	u	1.5µM*
